Most compounds without a hit are left out; they make up all but 8.1% or so of the library.
MITF inh – MITF inhibition | TRPM1 promoter luciferase, luminescence, 24 h | inhibition, % (concentration not given with the values) | 37,000 compounds, 0.28% hits; in the data active means inhibition above about 85%;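 further: human melanocyte line stably carrying TRPM1 promoter luciferase reporter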
NOMO-1 viab – STK33 inhibitor candidate reducing NOMO-1 cell viability; inhibition, % (concentration not given with the values); 37,000 compounds, 7.5% hits; NOMO-1 AML viability, CellTiter-Glo luminescence, 72 h; AID 2330; in the data active means inhibition above about 80%
Shh pathway inh – Sonic Hedgehog pathway inhibition; Shh-LIGHT2 Gli-luciferase reporter, 30 h; inhibition, % (concentration not given with the values); 22,000 compounds, 2.1% hits; AID 2313;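 active means mean inhibition across valid replicates above about 65%, limit read from the data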;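 further: pathway switched on by Shh-conditioned medium diluted 1 in 25 in low serum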
Of the large screens only hits and unclear results are named; the others gave an inactive call.

C[C@H](CO)N1C[C@H](C)[C@H](CN(C)C(=O)Nc2ccc(C(F)(F)F)cc2)Oc2c(NC(=O)Nc3cccc4ccccc34)cccc2C1=O	NOMO-1 viab 101.7
Cc1cc(I)ccc1NC(=O)Cn1cc([N+](=O)[O-])cn1	none (no result: Shh pathway inh)
CCOC(=O)CSc1ncnc2scc(-c3ccc(Cl)cc3)c12	none (no result: Shh pathway inh)
CCOC(=O)c1cc(C#N)c(Nc2ccccc2OC)nc1C(F)(F)F	none
N#CC1=C(N)OC(C2CC2)=C(C#N)C1c1ccccc1Cl (stereo not given)	none
Cc1cccc(OCC(=O)Nc2cc(-c3nc4cc(Cl)ccc4o3)ccc2C)c1	NOMO-1 viab 103 (no result: Shh pathway inh)
COc1ccc(OC)c(S(=O)(=O)Nc2ccc(O)c3ccccc23)c1	NOMO-1 viab 127 (no result: Shh pathway inh)
Cc1ccccc1NC(=O)CSc1nnc(-c2cccc(Cl)c2)n1C	none (no result: Shh pathway inh)
C[C@@H]1CC[C@]2(C(=O)O[C@@H]3O[C@H](CO)[C@@H](O)[C@H](O)[C@H]3O)CC[C@]3(C(=O)O)C(=CCC4[C@@]5(C)CC[C@H](OC6OC[C@@H](O)[C@H](O)[C@H]6O)C(C)(C)C5CC[C@]43C)C2[C@H]1C (stereo not given in full)	none
COC(=O)c1cc(NC(=O)CSc2nnc(N)s2)ccc1Cl	NOMO-1 viab 110 (no result: Shh pathway inh)
C[C@@H]1CN([C@H](C)CO)C(=O)Cc2cc(NC(=O)Nc3ccc(C(F)(F)F)cc3)ccc2O[C@@H]1CN(C)C	none
C/C(=C\CC(C)(C)/C=C/Cc1ccoc1)C(=O)O	none
Cc1cc(S(=O)(=O)Nc2ccc(C(=O)O)cc2)c(C)c(S(=O)(=O)c2ccc(Cl)cc2)c1	none (no result: Shh pathway inh)
COc1ccc(OC)c(NC(=O)c2ccc(N(C)S(=O)(=O)c3ccc(OC)c(OC)c3)cc2)c1	none (no result: Shh pathway inh)
CCNS(=O)(=O)c1cc(-c2nnc(Nc3ccc(NC(C)=O)cc3)c3ccccc23)ccc1C	none (no result: Shh pathway inh)
C=C1C(=O)O[C@H]2C[C@@H](C)[C@@H]3CCC(=O)[C@@]3(C)C[C@H]12	NOMO-1 viab 117
COc1cccc2cc(-c3nnc(SCC(=O)Nc4cccc(SC)c4)n3C)oc12	none (no result: Shh pathway inh)
C[C@@H]1CN([C@H](C)CO)C(=O)c2cc(NS(=O)(=O)c3ccc(F)cc3)ccc2O[C@H]1CN(C)Cc1ccc(C(F)(F)F)cc1	NOMO-1 viab 80.7 (no result: Shh pathway inh)
Cc1ccc(C(=O)O)cc1S(=O)(=O)N(CCO)CCO	none (no result: Shh pathway inh)
O=C(CSc1ncnc2sc3c(c12)CCCCC3)NCc1ccco1	NOMO-1 viab 131 (no result: Shh pathway inh)
C[C@@H]1CN([C@@H](C)CO)C(=O)c2cc(NC(=O)Nc3cccc4ccccc34)ccc2O[C@H]1CN(C)Cc1ccc2c(c1)OCO2	none (no result: Shh pathway inh)
CC(C)c1ccc(NC(=O)CSc2nnc(-c3ccccc3O)n2C)cc1	none (no result: Shh pathway inh)
O=S1(=O)NC(=NCCCCO)c2ccccc21	none (no result: Shh pathway inh)
C[C@H](CO)N1C[C@H](C)[C@H](CN(C)Cc2ccccc2)Oc2ccc(NC(=O)Cc3cn(C)c4ccccc34)cc2C1=O	none
CCOC(=O)c1c[nH]c(=S)[nH]c1=O	none
C[C@H](CO)N1C[C@H](C)[C@H](CN(C)Cc2ccc(C(F)(F)F)cc2)Oc2ccc(NS(=O)(=O)c3ccccc3)cc2C1=O	none
CCn1c(SCC(=O)Nc2ccc(I)cc2)nnc1-c1ccccc1F	none (no result: Shh pathway inh)
COc1ccc(-c2cc(-c3cccs3)nc(SC(C(=O)O)c3ccccc3)c2C#N)cc1 (stereo not given)	NOMO-1 viab 92 (no result: Shh pathway inh)
Cc1cccc(NC(=O)c2ccc(OC(C)C(=O)Nc3ccc(Br)cc3)cc2)c1C (stereo not given)	NOMO-1 viab 115 (no result: Shh pathway inh)
Nc1nnc(SCc2cccnc2)s1	none (no result: Shh pathway inh)
C[C@@H]1CN([C@@H](C)CO)C(=O)Cc2cc(NC(=O)Nc3ccccc3)ccc2O[C@@H]1CN(C)Cc1ccc(C(F)(F)F)cc1	NOMO-1 viab 119.2
COc1ccc(NC(=O)CSc2ncnc3scc(-c4ccccc4)c23)c([N+](=O)[O-])c1	none (no result: Shh pathway inh)
O=C(CC1(O)C(=O)N(Cc2ccccc2)c2ccc(Cl)cc21)c1ccncc1 (stereo not given)	NOMO-1 viab 117.1 (no result: Shh pathway inh)
O=C(CCCN1C(=O)c2ccccc2C1=O)Nc1ccc(Br)cc1F	none (no result: Shh pathway inh)
Cc1ccc(-n2c(SCC(=O)Nc3ccc(F)c(Cl)c3)nnc2-c2ccco2)cc1	none (no result: Shh pathway inh)
CS(=O)(=O)c1sc(NC(=O)Nc2ccc(Cl)cc2)c2c1C=CCC2	NOMO-1 viab 122, Shh pathway inh 106
COc1ccc(NC(=O)Nc2cccc3c2O[C@@H](CN(C)C(=O)Nc2ccc(C(F)(F)F)cc2)[C@H](C)CN([C@@H](C)CO)C3=O)cc1	none
Nc1ncnc(Sc2nc3ccccc3s2)c1[N+](=O)[O-]	NOMO-1 viab 114 (no result: Shh pathway inh)
O=C(CCCN1C(=O)c2cccc3cccc(c23)C1=O)Nc1ccccc1Br	none (no result: Shh pathway inh)
COC(=O)c1ccc(Cl)c(NC(=O)CSc2nc(C)cc(C(F)(F)F)n2)c1	none (no result: Shh pathway inh)
C[C@@H]1CN([C@@H](C)CO)C(=O)c2cc(NC(=O)Nc3ccc(C(F)(F)F)cc3)ccc2O[C@@H]1CN(C)CC1CCCCC1	NOMO-1 viab 118
CCOC(=O)CSc1ncnc2c1sc1nc3c(cc12)COC(C)(C)C3	none (no result: Shh pathway inh)
Cc1[nH]n2c(=O)c3c(nc2c1-c1ccccc1)CCC3	NOMO-1 viab 106.4
O=C(CC1(O)C(=O)N(Cc2ccc(Cl)cc2)c2ccccc21)c1cc2ccccc2oc1=O (stereo not given)	NOMO-1 viab 120.4 (no result: Shh pathway inh)
O=C1c2ccccc2C(=O)N1Cc1cc(NS(=O)(=O)c2ccccc2)ccc1Cl	none (no result: Shh pathway inh)
C[C@@H]1O[C@@H](OC[C@H]2O[C@@H](Oc3cc(O)c4c(c3)OC(c3ccc(O)cc3)CC4=O)[C@H](O)[C@@H](O)[C@@H]2O)[C@H](O)[C@H](O)[C@H]1O (stereo not given in full)	none
CCOc1ccccc1OCC(=O)Nc1cc(Cl)ccc1OC	none (no result: Shh pathway inh)
COc1cc(NC(=O)C(Sc2nc(C)cc(C)c2C#N)c2ccccc2)c(OC)cc1Cl (stereo not given)	none
COC(=O)c1ccc(NC(=S)NC(=O)N2CCOCC2)cc1	none
Cc1c(/C=C/c2ccc(Cl)cc2Cl)c(=O)n(-c2ccccc2)n1C	none
Cn1c(=O)c2c(nc(NCc3cccnc3)n2Cc2ccc(Cl)cc2Cl)n(C)c1=O	none (no result: Shh pathway inh)
O=C(Nc1c(Cl)cc(Cl)cc1C(=O)NCCN1CCOCC1)c1cccc([N+](=O)[O-])c1	none (no result: Shh pathway inh)
CC(=O)Nc1ccc(NC(=O)CCCN2C(=O)c3ccccc3C2=O)cc1	none (no result: Shh pathway inh)
O=C(CSc1n[nH]c(-c2ccc(Cl)cc2)n1)Nc1cccc(F)c1	none (no result: Shh pathway inh)
Cc1nnc(SCC(=O)n2c3c(c4ccccc42)CCCC3)n1C	none (no result: Shh pathway inh)
Cc1c(Cl)cccc1NC(=O)CSc1nnc(-c2cccs2)n1C	none (no result: Shh pathway inh)
C[C@@H]1CN([C@H](C)CO)C(=O)Cc2cc(NC(=O)Nc3ccc(F)cc3)ccc2O[C@H]1CN(C)Cc1ccc(C(F)(F)F)cc1	NOMO-1 viab 116.0
CC(C)(C)c1ccc(OCC(O)CN2CCN(CCO)CC2)cc1 (stereo not given)	none (no result: Shh pathway inh)
Cc1cccc(C)c1NC(=S)N(CCC#N)C(C)C	none (no result: Shh pathway inh)
